Laboratory results: PubChem BioAssay

target: Luciferin 4-monooxygenase (Photinus pyralis) (UniProt P08659); experiment: inhibition of purified Photinus pyralis luciferase – biochemical, luminescence, purified enzyme, 2006 set, primary screen (AID 1141); conditions: purified firefly luciferase, SteadyGlo luminescence, 30 min; higher = more signal, called active from +8 up or from −8 down;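 also: cell-free assay with purified firefly luciferase at 100 ng per well in PBS; test concentration not given here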
Sequence (P08659 whole entry, looked up): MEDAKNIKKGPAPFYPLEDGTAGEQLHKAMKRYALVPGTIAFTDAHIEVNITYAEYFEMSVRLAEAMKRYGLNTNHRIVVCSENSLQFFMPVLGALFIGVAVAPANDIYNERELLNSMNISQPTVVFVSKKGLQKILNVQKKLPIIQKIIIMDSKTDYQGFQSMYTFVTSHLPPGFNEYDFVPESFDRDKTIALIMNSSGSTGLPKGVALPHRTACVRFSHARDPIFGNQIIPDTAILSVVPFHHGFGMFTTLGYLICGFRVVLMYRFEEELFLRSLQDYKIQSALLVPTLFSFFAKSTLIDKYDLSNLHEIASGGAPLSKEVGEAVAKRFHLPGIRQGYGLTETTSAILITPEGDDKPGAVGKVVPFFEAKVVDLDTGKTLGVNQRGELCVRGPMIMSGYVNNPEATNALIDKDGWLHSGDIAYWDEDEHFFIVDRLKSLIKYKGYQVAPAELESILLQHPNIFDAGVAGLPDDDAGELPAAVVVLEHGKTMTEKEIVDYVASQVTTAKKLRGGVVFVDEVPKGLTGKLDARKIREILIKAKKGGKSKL

z-score, inactive:
C=CCc1cccc([C@@H]2[C@@H](C)CC[C@H]3C(=O)N4[C@H](c5cccc(CC=C)c5)[C@@H](C)CC[C@H]4C(=O)N23)c1 -0.744
CCCCCCc1nc(C2CC2)c(C)c2c1[Si](C(C)C)(C(C)C)OC2 -0.441
CC(C)(C)OC(=O)CC[C@]1(C(=O)NCCN2CCOCC2)N=C(c2ccc(OCCCO)cc2)O[C@H]1c1ccccc1CN=[N+]=[N-] -0.736
CCOC(=O)C[C@H]1[C@H](OC(=O)c2ccccc2-c2ccccc2)[C@@H](NC(=O)c2ccc(-c3ccccc3)cc2)c2cc(OCCCO)ccc2N1C(=O)Cc1ccc(OC)cc1 0.393
C=CCN1C(=O)[C@@]2(Cc3ccccc3)N=C(c3ccc(OCCCO)cc3)O[C@H]2c2ccccc21 -5.51
C=CCC(OC(C)=O)[C@@H]1[C@@H](N(Cc2cc3ccccc3o2)C(=O)c2ccc(C)cc2)c2cc(OCCCO)ccc2N1C(=O)c1ccc2ccccc2n1 (some centres not stated) -1.33
C=C(C(=O)CC[C@H](OC(=O)c1ccccc1-c1ccccc1C(=O)O)c1ccc(CO)o1)C(C)C -1.75
O=C(CS)NCCCCCNC(=O)[C@H]1C[C@H]2C(=O)N3CCC[C@H]3C(=O)N2[C@H]1c1ccc(O)cc1 -1.75
N#Cc1ccc(NN2C(C(O)CCc3ccccc3)C=CC3C(=O)N(c4ccccc4)C(=O)C32)cc1 (configuration not stated) -0.98
O=[N+]([O-])c1ccc(C[n+]2ccc3ccc(O)cc3c2)o1 -2
Cc1ccc(S[C@]2(C(=O)NC(C)C)CC(=O)N(Cc3cc(C(F)(F)F)cc(C(F)(F)F)c3)[C@@H]2c2ccc(CO)cc2I)cc1 0.819
COC(=O)[C@@]1(Cc2ccccc2N=[N+]=[N-])N=C(c2ccc(OCCCO)cc2)O[C@H]1c1ccccc1CN=[N+]=[N-] -1.76
O=C(NCc1ccccc1)c1ccc(Br)cc1[N+](=O)[O-] -0.941
C=C(COC)/C(=C/C[C@H](OC(C)=O)c1ccc(OCCO)cc1)c1cnc2ccccc2c1 -1.81
COc1cc2c(cc1OC)CN(C(=O)[C@H]1[C@@H]3C(=O)O[C@@H](c4ccccc4)[C@@H](c4ccccc4)N3[C@@H](c3ccccc3OCCO)[C@]13C(=O)Nc1ccc(C#CC4(O)CCCCCC4)cc13)CC2 -1.02
COCCOC(=O)N1C(=O)[C@@]2(c3cc(C#CCCO)ccc31)[C@H](c1ccc(O)cc1)N1[C@H](c3ccccc3)[C@H](c3ccccc3)OC(=O)[C@H]1[C@@H]2C(=O)Nc1nc2ccccc2s1 0.0884
CC[C@H]1C2=C3C(CC[C@H]4C(OC)OC[C@](C)([C@@H]34)N(C(=O)OC(C)(C)C)C2)C(CO)C1CO (some centres not stated) 0.16
CN(C)C(=O)[C@@]1(Cc2ccccc2N=[N+]=[N-])N=C(c2ccc(OCCCO)cc2)O[C@H]1c1ccccc1CN=[N+]=[N-] -1.92
CC(C)[C@H]1NC(=O)[C@@]23C(=O)N[C@@H](Cc4ccccc4)C2[C@H](C)[C@@]2(C)O[C@H]2C3/C=C/C/C=C\CNC(=O)[C@H](C)NC1=O (some centres not stated) -0.0632
O=C1c2ccccc2[C@](Cc2ccccc2I)(C(=O)NCc2ccccc2)[C@H](c2ccc(CO)cc2)N1Cc1ccccc1C(F)(F)F -1.09
O=C1c2ccccc2[C@](Cc2ccccc2I)(C(=O)NCC(F)(F)F)[C@H](c2ccc(CO)cc2)N1Cc1ccccc1C(F)(F)F -0.956
CCC1=C2CN(Cc3ccccc3Br)[C@@H]([C@@H](O)Cc3ccccc3)C2C=CCC1 (some centres not stated) -0.852
C=CCc1cccc([C@H]2N[C@H](C(=O)O)CC[C@@H]2C)c1 -0.42
COC(=O)C1=CC(c2ccc(CO)cc2)=CC(c2cccs2)N(Cc2cccc(OC(F)(F)F)c2)C=C1C(=O)OC (configuration not stated) -0.926
C=C(CCCC)C(=O)CC[C@@H](OC(=O)c1cccnc1)c1cccc(OCCO)c1 -3.06
CO[C@H]1COC(=O)[C@H](Cc2ccccc2)NC(=O)CC=C[C@@H](C)[C@H](OC)COC(=O)CC=C[C@@H]1C -1.27
COCCOC(=O)N1C(=O)[C@@]2(c3cc(C#CCC(C(=O)OC)C(=O)OC)ccc31)[C@H](C(=O)N1CCN(c3ncccn3)CC1)[C@H]1C(=O)O[C@H](c3ccccc3)[C@H](c3ccccc3)N1[C@@H]2c1ccc(O)cc1 -1
